Shown are actives, neighbours in structure and some others; about 8% of the full set was active somewhere.
LASV entry inh – qHTS for Inhibitors of binding or entry into cells for Lassa Virus. Lassa virus pseudotype entry inhibition, cell reporter. AID 540256, 2011. Potency, µM (top dose mostly 37.9 µM), without a hit: at the top dose activity change, negative = inhibition, usual class: inhibitors. actives 1.2% (n = 300,000); calls by dose curve; tested in HEK293 cells; also: potency is read from the fitted curve at half-maximal effect; % is scaled to controls: 0 for no effect and ±100 for the full control effect; nearly all actives have a fitted effect of over 50% in size
MARV entry inh – qHTS for inhibitors of binding or entry into cells for Marburg Virus; Marburg virus pseudotyped entry inhibition, cell reporter; Potency, µM (doses to about 37.8 µM), for inactives: at the top dose activity change, negative = inhibition, usual class: inhibitors; actives 1.8% (n = 300,000); calls by dose curve; tested in HEK293 cells; also: potency is read from the fitted curve at half-maximal effect; % is scaled to controls: 0 for no effect and ±100 for the full control effect
SARS PLP yeast – qHTS of Yeast-based Assay for SARS-CoV PLP; S. cerevisiae expressing SARS-CoV PLpro, growth rescue; Potency, µM (series often up to 32.9 µM), for the others: at the highest dose activity, positive = growth rescue, usual class: activators; actives 0.19% (n = 330,000); AID 485353, 2010; calls by dose curve; also: potency is read from the fitted curve at half-maximal effect; 0% is about no effect; nearly all actives have a fitted effect of over 55% in size
HCMV inh – qHTS Assay for inhibitors of the human cytomegalovirus (HCMV); HFF cells, HCMV-luciferase reporter, 72 h; active compounds read low; activity change, negative = inhibition, % at 57.5 µM; actives 4.5% (n = 410,000); AID 1259415, 2018; in the data active = activity change below about -60%; inconclusive = no clear call, values can overlap the other calls; inactive = above about -39%; also: % is scaled to controls: 0 for no effect and ±100 for the full control effect
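After 16 h attachment at 37C, HFF cells received test compound and HCMV-luciferase (1 PFU/cell); reporter luminescence read 72 h later, data normalized against buffer-only and known inhibitor Salinomycin.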
FMDV antiviral – High Throughput Screening for Foot and Mouth Disease Virus Antivirals. FMDV antiviral cell-based qHTS. Potency, µM (series often up to 57.9 µM), inactives show at the highest dose activity change, negative = inhibition, actives largely listed as inhibitors. actives 1.2% (n = 410,000). AID 1159524, 2015; calls by dose curve; tested in HEK293T cells; also: read-out not given here; potency is read from the fitted curve at half-maximal effect; % is scaled to controls: 0 for no effect and ±100 for the full control effect; nearly all actives have a fitted effect of over 45% in size
HCV inh – qHTS Assay for Inhibitors of Hepatitis C Virus (HCV); Huh7.5.1 HCVcc-Cre infection, luciferase reporter, 44 h; Potency, µM (top dose mostly 41.8 µM), inactives show at the top dose activity change, negative = inhibition, most hits filed as inhibitors; actives 3.4% (n = 340,000); AID 651820, 2012; active = well fitted inhibition curve with a large enough effect; inconclusive = small, poorly fitted or top-dose-only effect, or another doubt; inactive = no such curve, though single readings can be large or run the other way; also: potency is read from the fitted curve at half-maximal effect; % is scaled to controls: 0 for no effect and ±100 for the full control effect
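Antiviral activity was scored by luciferase reporter output from cells infected with HCVcc-Cre (~0.5 moi) in presence of compound, 44 h infection period, cells seeded 1,000/well 4 h prior.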
* marks the source's active call; other numbers are inactive results; u = inconclusive; x = no result given; [ ] = another dose, or the depositor's remark.

SMILES	LASV entry inh	MARV entry inh	SARS PLP yeast	HCMV inh	FMDV antiviral	HCV inh
O=C(c1ccccc1)N1N=C(c2ccccc2)CC1c1ccccc1O (stereo not given)	u	-29%[46.1 µM]	-4%	-62*	-18%	-12%
CC(C)(C)OC(=O)NCc1ccc(CNC(=O)c2nc[nH]c2C(=O)N2CCN(c3ccccc3)CC2)cc1	x	x	-1%	-6	20µM*	u
N#Cc1sc2nc3c(cc2c1N)CCCC3	-1%	u	-53%	-64*	0%	1%
CCn1c(S[C@@H](C)C(=O)O)nc2sc3c(c2c1=O)CCC3	x	10%[46.1 µM]	x	x	x	x
Cc1cccc(-n2ncc3c2CCCC3NC(=O)C2CCOCC2)c1C (stereo not given)	-9%	-29%	u	-38	0%	22µM*
Cc1cccn2c(=O)cc(COc3cccc(NC(=O)COc4ccc(F)cc4)c3)nc12	-12%[46.1 µM]	x	x	-90*	u	x
COc1ccc(NC(=S)c2ccc3ccccc3n2)cc1	x	x	-8%	x	67%	5%
Cc1nc(C)c(C(=O)N/N=C/c2cc(Br)ccc2O)s1	x	x	3%	-99*	-1%	u
O=C(NCC(=O)N1CCN(Cc2ccccc2)CC1)c1ccc(Cl)cc1	x	x	-3%	-62*	u	u
N/C(=N\OC(=O)N1CCOCC1)c1ccccc1	12µM*	u	-13%	u	x	-19%
COC(=O)[C@]1(C#N)[C@H](CC(C)C)C(=O)N(Cc2ccc(Cl)cc2)[C@@H]1c1ccc(OC)cc1	x	x	x	10	x	x
CCc1ccc2oc(-c3ccc(NC(=O)c4cccc(Cl)c4Cl)cc3)nc2c1	-27%[46.1 µM]	x	x	-70*	13µM*	x
COC1C(O)C(CO)OC1n1c(Br)nc2c(=O)[nH]c(N)nc21 (stereo not given)	x	x	x	x	-4%	x
CCOC(=O)c1ccc(NC(=O)CCc2c(C)n(CC)c3cc(-c4ccccc4OC)nn3c2=O)cc1	11%[46.1 µM]	5%[46.1 µM]	x	14	-1%	x
N#Cc1c(-c2ccccc2)cc(-c2ccc(O)cc2)nc1N	x	x	-4%	-23	-29%	-5%
C=C[C@H](Cc1ccccc1)N(Cc1ccccc1)S(=O)(=O)N(Cc1ccccc1)[C@H](C=C)Cc1ccccc1	x	x	-9%	-86*	u	-3%[8.37 µM]
Cc1ccc(O[C@@H]2[C@H](O)CO[C@@H]2/C=C/C#Cc2ccc(C(C)(C)C)cc2)cc1	x	-35%[14.2 µM]	x	x	x	x
COC[C@@H](OC(C)=O)[C@H]1OCc2ccccc2[C@H]1C=Cc1ccccc1	x	1%[14.2 µM]	x	x	x	x
COc1ccc(/C=N/Nc2nc(Nc3ccccc3)nc(N3CCCC3)n2)cc1[N+](=O)[O-]	2%[46.1 µM]	u	3%	u	-17%	u
COc1cccc(NC(=O)N[C@H]2CC[C@@]34CCCN3C(=O)CCC[C@H]4[C@H]2C)c1	x	x	x	45	x	x
CN(C(=O)CCl)C1CCCc2ccccc21 (stereo not given)	x	x	-1%	5	16µM*	u
Cc1ccc2c(c1)=N/C(=N\c1[nH]c(O)c3ccccc13)N=2	x	x	x	13	22%	x
O=C(Cn1ncc(Cl)c(Cl)c1=O)NC1CCS(=O)(=O)C1 (stereo not given)	x	x	2%	-63*	-14%	-26%
Cc1ccc(S(=O)(=O)N2CCN(Cc3noc(CCC(=O)N4CCCCC4)n3)CC2)c(C)c1	-2%[46.1 µM]	x	x	-16	-21%	x
Cc1cccc(C)c1N(CC(=O)NCc1ccco1)C(=O)CNS(=O)(=O)c1ccc(F)cc1	-29%	8.9µM*	0%	12	25%	14%
SMILES	LASV entry inh	MARV entry inh	SARS PLP yeast	HCMV inh	FMDV antiviral	HCV inh
Cn1c(=O)cc(OCCCC(=O)NC2CCCC2)c2ccccc21	8%	-11%	-3%	148	86%	7%
COc1cc(NS(=O)(=O)c2cnc(N)nc2)cc(OC)c1	1%[46.1 µM]	x	x	-12	-8%	x
Cc1ccc(/C=C/C(=O)c2c(C)cc(C)[nH]c2=O)cc1	u	23µM*	-12%	-98*	u	u
CC1(C)CC(=O)C=C(C2CC2)C1=O	x	x	x	-6	x	x
CO/N=C(\C(=O)N[C@@H]1C(=O)N2C(C(=O)O)=C(CSc3nc(=O)c(O)nn3C)CS[C@H]12)c1csc(N)n1	x	x	x	x	-18%	x
CCOC(=O)c1ccc(NS(=O)(=O)c2ccc3c(c2)CCN3C(=O)CC)cc1	-6%[46.1 µM]	u	x	-16	8%	x
CCn1nc(C)c2c(-c3ccccc3)cc(=O)n(C(C)C(=O)NCCC(C)C)c21 (stereo not given)	-34%[46.1 µM]	x	x	-14	-4%	x
Nc1nnnn1/N=C/C(Br)=C/c1ccccc1	u	5µM*	-9%	9	14µM*	10µM*
CN(c1ccccc1)S(=O)(=O)c1ccc(NC(=O)c2ccc(F)cc2)cc1	u	18µM*	x	-26	u	u
CC(C)(O)C#Cc1ccc(C(=O)N2CCN(c3ccc([N+](=O)[O-])cc3)CC2)cc1	u	u	-2%	-85*	u	u
Cc1cc(Cl)c(S(=O)(=O)NCC2CCCO2)cc1OCC(=O)NC1CCCCC1 (stereo not given)	0%	3%	-2%	-93*	3%	12%
Cc1[nH]n(C2=NCCS2)c(=O)c1N=Nc1ccccc1	0%	10%[46.1 µM]	1%	-61*	33%	-6%
CCc1cccc(NC(=O)C2CCC(CNS(=O)(=O)c3ccc(Br)s3)CC2)c1 (stereo not given)	19%[46.1 µM]	1%[46.1 µM]	x	9	u	x
CCCCOc1cc(C(=O)NCCN(CC)CC)c2ccccc2n1	13µM*	10µM*	-2%	-27	0%	3%[8.37 µM]
CCOC(=O)C1(C(=O)OCC)COC(=O)C1CN1Cc2cc3ccccc3nc2C1 (stereo not given)	x	x	x	142	28µM*	x
